# Measurements taken from ChEMBL document CHEMBL4513216, “Probing the Open Global Health Chemical Diversity Library for Multistage-Active Starting Points for Next-Generation Antimalarials” (ACS Infect Dis, 2020).
# Hit rate of the full screen: of about 69,000 compounds, about 8,600 (12%) showed an effect of 50% or more. This is one part of a sample in which strong results are shown more often than they occur.
# System: Plasmodium berghei
# Assay: Screen against P. berghei liver stage (PbLuc), transformed with Luciferase, at 10uM
# Type: functional, HepG2
# Conditions: tested at 10 uM
row,Structure (SMILES),INHIBITION [%]
1,CN1CCN(C2CCN(CCOc3cccc(F)c3)CC2)C1=O,5.9
2,CN(CCc1ccccc1)C(=O)c1cccnc1OCC(F)(F)F,45.1
3,Cc1noc(C(C)C)c1C(=O)NCCCN1CCCC1,66.2
4,CN(CC(=O)N1CCCC1)C(=O)Cc1csc(-c2ncccn2)n1,30.057
5,O=C(CCOc1cccc(Cl)c1)N1CCN(c2cnccn2)CC1,-8.11
6,O=c1[nH]c(NC2CCCC2)nc2nccc(-c3ccsc3)c12,61.1
7,O=C(Cc1ccc(Cl)cc1)N1CCC(O)(C(F)(F)F)C1 (stereo unspecified),-55
8,Cn1nc(C#N)c2c1CN(C(=O)c1cccnc1)CCC2,9.3
9,N#Cc1ccccc1N1CCCN(C(=O)CCc2cccs2)CC1,-29.1
10,CN(C)[C@H]1CN(C(=O)CCc2cccc(F)c2)C[C@@H]1C1CC1,30.9
11,O=C(NCCc1coc(-c2ccccc2)n1)NC1CC1,44.1
12,CCOc1ccc(NC(C)=O)cc1S(=O)(=O)Nc1cc(C)on1,54.2
13,CCN1CCCC12CCN(Cc1cccnc1OC)CC2,42.3
14,CCOCCCNC(=O)NCc1c(C)nn(C)c1C,52.5
15,COCCNC(=O)NC1(c2nc(C)no2)CCCCC1,19.2
16,CC(C)N1[C@H](Cn2cncn2)C[C@@H]2CN(Cc3cccs3)CC[C@@H]21,57.5
17,O=C(C1CNCCN1C(=O)CCOc1ccccc1)N1CCCC1 (stereo unspecified),-27.5
18,O=C(CC1CCCC1)NCCS(=O)(=O)N1CCN(c2ncccn2)CC1,-73.6
19,COc1ccc(C(=O)N2CCCC2c2cnn(C)c2)cn1 (stereo unspecified),-11.9
20,COCC1COCCC12CCN(C(=O)CCc1ccccc1C)CC2 (stereo unspecified),-30.6
21,N#Cc1cccnc1N1CCN(S(=O)(=O)NCc2ccccc2)CC1,11.5
22,CCCc1n[nH]c(C2CN(C(=O)c3cncnc3C)CCO2)n1 (stereo unspecified),36.1
23,COCCn1c(-c2cccc(OC)c2)cnc1NC(=O)NC(C)C,18.4

row,Structure (SMILES),INHIBITION [%]
1,CC(C)NC(=O)N1CCc2ncnc(-c3ccncc3)c2CC1,-7.24
2,CCCS(=O)(=O)N1C[C@@H](Oc2ccccn2)[C@H]2OCCC[C@H]21,-21.1
3,COC1C[C@@H]2CN(C(=O)c3ccc(C)s3)C[C@@H]2C1 (stereo partly specified),-16.55
4,O=C(NC1CCN(C2CC2)CC1)N1CCN(c2cnccn2)CC1,37.9
5,Cc1nc(-c2nnc[nH]2)sc1C(=O)N1CCCC1CC(C)(C)C (stereo unspecified),-10.2
6,O=C(NCC(F)F)c1cnc(C2CCCN2)cn1 (stereo unspecified),61.05
7,O=C(CSC1CCc2ccccc2NC1=O)NCc1cccs1 (stereo unspecified),3.13
8,COC1CN(C(=O)COC(C)=O)CCC(=O)N(C)c2ccccc21 (stereo unspecified),20.7
9,O=C(c1cnccn1)N1CCOC2(CCN(Cc3ccsc3)CC2)C1,13.7
10,O=C(c1cnn2c1OCCC2)N1CCC(Cc2ccccc2)CC1,13.6
11,CN1CCCCC12CCN(C(=O)c1cccn1C)CC2,50.7
12,Cc1noc(C(C)C)c1C(=O)NCC(c1ccccc1)N(C)C (stereo unspecified),-7.35
13,Cc1cccc(C(=O)N2C[C@@H](C)[C@@]3(CCN(c4ccsc4)C3=O)C2)n1,19.4
14,O=C(c1ccncc1)N1CCC(c2nc(O)cc(-c3ccncc3)n2)C1 (stereo unspecified),48.3
15,Fc1ccc(C2(CNC3=NCCCN3)CCC2)cc1,-20.3
16,c1nc(N2CCOC(Cn3cncn3)C2)c2cc[nH]c2n1 (stereo unspecified),33.8
17,CN(Cc1ccco1)C1CCC12CCN(C(=O)c1ccnnc1)CC2 (stereo unspecified),-39.3
18,COCc1noc(-c2ccc(N3CCC[C@H]3CO)nc2)n1,75.7
19,CC(=O)NCC(=O)N1CCOC(c2cccc(N)n2)C1 (stereo unspecified),-24.4
20,COCCN1CCO[C@H]2CN(C(=O)c3cccs3)C[C@H]21,77.7
21,Cc1csc(C2CCCCN2C(=O)CN(C)C(C)C)n1 (stereo unspecified),-19.9
22,CN1CCCC1CNC(=O)CCCOc1ccc(Br)cc1 (stereo unspecified),-62.6
23,c1ccc(CCN2CCCC(c3ccnc4nccn34)C2)cc1 (stereo unspecified),39.1

row,Structure (SMILES),INHIBITION [%]
1,Cc1ccc(OCCN2CCC(c3nc(C)n4c(C)csc34)CC2)cc1,29.1
2,O=C(c1ccccn1)N1CCN(C(c2ccccc2)C(F)(F)F)CC1 (stereo unspecified),51.7
3,Cc1cc(N2CCN(C(=O)CCc3scnc3C)CC2)nc(N)n1,-6.72
4,CN(C)S(=O)(=O)N1CCC(c2ccncn2)CC1,-9.32
5,Cc1noc(NC(=O)c2ccc(Br)s2)n1,85.9
6,CC(C)C(=O)N1CC[C@H]2N(C)CC[C@@]2(C(=O)N2CCCC2)CC1,3.81
7,O=C(N1CCC(Oc2ccncc2)C1)C1(c2cccc(F)c2)CC1 (stereo unspecified),25.1
8,CN(C)C(=O)CN1CCC(c2cncc(-c3cccc(Cl)c3)n2)CC1,0.301
9,CC(C)c1ccc(/C=C/CC(=O)NC2CCN(C(N)=O)C2)cc1 (stereo unspecified),36.5
10,NC(=O)C1(c2cnccn2)CCCN1C(=O)Cc1ccsc1 (stereo unspecified),12.84
11,COc1cc2c(cc1CNC(Cc1cccs1)c1nccs1)OCCO2 (stereo unspecified),36.9
12,CCCNC(=O)c1cc(C(C)C)nc(N2CCCC2)n1,32.5
13,CC(C1CC1)N(C)C(=O)CCn1cccn1 (stereo unspecified),49
14,CC(C)c1nnsc1CNC(=O)C1CCN(C(C)C)CC1,5.94
15,CNC(=O)c1cccc(C2CNCCN2C(=O)c2cccc(F)c2)c1 (stereo unspecified),44.8
16,Cc1ccccc1C1CCN(C(=O)CCNC(=O)C(C)(C)C)C1 (stereo unspecified),-66.4
17,CCn1nc(C)c(CN(CCCOC)Cc2ccccn2)c1C,41.5
18,CCCc1nc(C(=O)N2CCn3nc(C(=O)OC)cc3C2)cs1,9.16
19,Cc1nnc([C@H]2C[C@H]3OCC[C@H]3N(S(=O)(=O)C3CC3)C2)o1,26
20,O=C(NC1CC1)c1cc(Sc2ncccn2)ccn1,-17.1
21,COc1cc(CNC(=O)CNc2cc(Cl)ccc2OC)ccn1,14.4
22,Cc1nn(C)c(C)c1C1CCCN1Cc1nc(-c2ccccn2)no1 (stereo unspecified),11.9
23,CN(C)CCN1CCOCC2(CCCN(C(=O)c3ccoc3)C2)C1 (stereo unspecified),30.3

row,Structure (SMILES),INHIBITION [%]
1,Cc1nc(COC[C@@H]2CC[C@H]3[C@H](CCN3c3ccccn3)O2)cs1,-106
2,Cn1cc(CN2C[C@H]3CCC[C@@]3(COCC3CC3)C2)cn1,8.6
3,Cc1nc(NCc2noc(C3CCCO3)n2)c2sccc2n1 (stereo unspecified),75.4
4,CC(C)C(C(=O)N1CCN(Cc2cscn2)CC1)n1cncn1 (stereo unspecified),-7.71
5,O=c1c2cccnc2ccn1Cc1nccn1C1CC1,14.9
6,Cc1ccc(N(Cc2ccco2)C(=O)Cc2cc(=O)n(C)[nH]2)cc1,39.5
7,COc1ccc(OC)c(CNCc2ccnc(N3CCOCC3)c2)c1,-2.53
8,CC(C)COCCC(=O)NCc1cn2cc(Br)ccc2n1,55.1
9,Cc1c(C(=O)NCC2CCS(=O)(=O)C2)cnn1-c1ccccc1 (stereo unspecified),57.8
10,Cc1nnc(SC2CCc3ccccc3NC2=O)n1C (stereo unspecified),38.1
11,O=C(C(c1ccccc1)S(=O)(=O)c1ccccn1)N1CCCCC1 (stereo unspecified),24.7
12,CCS(=O)(=O)N1C[C@H]2CCC[C@@]2(COc2ccccn2)C1,-23.7
13,Cc1cc(C2CCCN(C(=O)c3ccc(Cl)o3)C2)n[nH]1 (stereo unspecified),42.9
14,Cc1cnn(CC2CN(Cc3nc(-c4ccsc4)no3)CCO2)c1 (stereo unspecified),49.75
15,Cn1c(C2CCCN2C(=O)CN2CCCC2=O)nc2ccccc21 (stereo unspecified),24.7
16,O=C(O)c1cccnc1N1CCN(Cc2ccc(F)cc2)C(CCO)C1 (stereo unspecified),68.6
17,CN1CC(c2n[nH]c(=O)n2-c2cccc(Cl)c2)CC1=O (stereo unspecified),58.9
18,O=C(c1ccnn1-c1ccc2ccccn12)N1CCCC1,30.3
19,O=C(c1cocn1)N1C[C@H]2CCC[C@@]2(COCc2cccnc2)C1,9.63
20,Cc1ccc(-c2nc(CCNC(=O)NC3CCC(O)CC3)co2)cc1 (stereo unspecified),68.8
21,Cc1ccc(C(=O)NS(=O)(=O)c2cc(Br)ccc2C)c(=O)[nH]1,25.6
22,Cc1noc(C2CN(S(=O)(=O)C3CC3)Cc3ccnn3C2)n1 (stereo unspecified),34.6
23,CN(CC(=O)Nc1cc(C(C)(C)C)n[nH]1)S(C)(=O)=O,3.63

row,Structure (SMILES),INHIBITION [%]
1,CNC(=O)c1cnc(/C=C/c2cc(OC)cc(OC)c2)s1,-76.5
2,CCC(C)(C)NC(=O)CSCc1ccc(S(=O)(=O)N(C)C)o1,3.73
3,CSc1ccc(C(=O)N2C[C@@H]3CC[C@H]2CN(Cc2ccccc2)C3)cc1,39.1
4,Cc1cc(N2CCN(C(=O)c3cc(Cl)c[nH]3)CC2)nc(N)n1,50.1
5,CCCc1nc(C(C)(C)NC(=O)c2ccnn2C)no1,38.3
6,CC(C)NC(=O)C1CN(C(=O)Cc2cccc(F)c2)CC12CCOCC2 (stereo unspecified),10
7,c1ccc(CCN2CCN(c3ccc4nncn4n3)CC2)nc1,20.1
8,Cc1ccc(CN2CCC3(CC2)CCN(C(=O)c2cccn2C)C3)cc1,6.27
9,O=C(c1ccc(F)cc1)N1CC[C@H]2[C@H]1CCN2CC1CC1,-12.2
10,CN1CCN(Cc2nnc(C3CCN(C(CO)CO)CC3)n2C)CC1,62.9
11,COCCN1CCN(CC(C)(O)c2cccc(C(F)(F)F)c2)CC1 (stereo unspecified),37.3
12,O=C(CN1CCCCC1Cn1cncn1)NC1CCN(C2CC2)CC1 (stereo unspecified),70.1
13,COCCn1ccc(NCc2sccc2C)n1,-60.1
14,CN1CCC(Cc2nc(-c3ccnn3C)n(Cc3ccccc3)n2)CC1,64.6
15,c1ccc(Cc2noc(-c3ccc(NCC4CCCOC4)nc3)n2)cc1 (stereo unspecified),18.8
16,O=C(c1ccccc1Cl)N1CCN(CCc2ccccn2)CC1,30
17,Cc1cnn(C2CCCN(C(=O)c3cn4ccccc4n3)C2)c1 (stereo unspecified),22.3
18,CCC[C@H]1CN(Cc2cncn2C)C[C@@H]1NC(=O)C1(COC)CCC1,28
19,O=C(c1cc[nH]n1)N1CCCC1c1ccccn1 (stereo unspecified),13.5
